# Data from PubChem BioAssay (NCI).
# About 83,000 compounds went through this panel and 20% of them were active in at least one assay; those are over-represented in the sample as a whole.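 Growth was measured after 48 h exposure to one concentration of compound in 96-well plates. Values under 10 count as active.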 Values without a mark were called inactive. Calls of active or inactive are those of the source.
# System: IGROV1 ovarian
# Test: NCI-60 one-dose screen, 48 h (100 = growth as untreated, 0 = no growth, -100 = all killed)
# Conditions: 10 µM unless noted
row,SMILES,growth
1,COc1cc(OC)c(S(N)(=O)=O)cc1C(C)=O,112%
2,O=S(=O)(Nc1ccc2c(c1)OCO2)c1ccc(-c2cnc(C3CC3)o2)cc1,40.6%
3,COc1cccc2c1CN(C(=O)c1ccc(O)c(C(=O)N3Cc4ccc(OCCC[P+](c5ccccc5)(c5ccccc5)c5ccccc5)cc4C3)c1)C2,43.9%
4,O=S(=O)(Nc1ccc(I)cc1Cl)c1ccc(-c2cnc(C3CC3)o2)cc1,43.2%
5,C=C(C=O)[C@@H]1CC[C@]2(CO)CC[C@]3(C)[C@H](CC[C@@H]4[C@@]5(C)CCCNC(C)(C)[C@@H]5CC[C@]43C)[C@@H]12,52.8%
6,C=CCn1c(SCC(=O)Nc2ccc(C(=O)/C=C/c3cccc([N+](=O)[O-])c3)cc2)nnc1-c1c[nH]c2ccccc12,82.7%
7,CNC(=O)c1c(NC(=O)c2cccc(C(F)(F)F)c2F)sc2c1CCC(=O)C2,10.5%
8,COc1ccc(C2c3sc4c(C)cccc4c3Oc3nc(CC(=O)Nc4ccccc4)[nH]c(=O)c32)cc1 (stereo not given),47.9%
9,COCCNc1ccc2ncc(C#Cc3cncc(C(=O)Nc4ccc(CN5CCN(C)CC5)c(C(F)(F)F)c4)c3)n2n1,-12% (active)
10,CCN1CCN(C(=O)[C@]23CCC(C)(C)C[C@H]2C2=CC[C@@H]4[C@@]5(C)Cc6c([nH]c7ccccc67)C(C)(C)[C@@H]5CC[C@@]4(C)[C@]2(C)CC3)CC1,88.7%
11,CCn1c(SCC(=O)Nc2cccc(C(=O)/C=C/c3ccc(C)cc3)c2)nc2ccccc2c1=O,77.1%
12,CN1c2ccccc2Sc2cc(C=C(C#N)C#N)ccc21,75.6%
13,CN1CCN(Cc2ccc(NC(=O)c3cncc(C#Cc4cnn5cccnc45)c3)cc2C(F)(F)F)CC1,5.44% (active)
14,N#Cc1cccc(/C(N)=N/C(N)=N/c2nc3ccccc3s2)c1,36.6%
15,NS(=O)(=O)c1ccc(Nc2nc(N/N=C/c3c[nH]c4ccccc34)nc(Nc3ccccc3)n2)cc1,33.9%
16,N#C/C(=C\c1ccc(-c2ccc(Cl)cc2Cl)o1)c1ccc(F)cc1,86.5%
17,O=C1/C(=C/C=C/c2ccco2)SC(=S)N1C1CCCCC1,101%
18,O=C(Nc1cccc(Cl)c1)Nc1nc2ccc([N+](=O)[O-])cc2o1,20.8%

row,SMILES,growth
1,COc1cccc(C(=O)Nc2cccc(C#Cc3cccc4[nH]nc(N)c34)c2)c1,59.9%
2,COc1cc(OC)c(S(N)(=O)=O)cc1C(=O)/C=C/c1ccc(Cl)cc1,6.66% (active)
3,COc1cc2nc(Cl)nc(Nc3cccc(C4=Nc5c(N)nc(N)nc5NC(c5ccc(Br)cc5)C4)c3)c2cc1OC (stereo not given),94.1%
4,CC1=N[C@@H]2CN(C(=O)OC(C)(C)C)C[C@@H]2n2c1cc1ccccc1c2=O,107%
5,O=S(=O)(NCCNc1nccc(-n2cnc3ccccc32)n1)c1ccc(Br)cc1,90.7%
6,Cc1cc(-c2ccc(Cl)cc2)n(Cc2nnc(SCC(=O)Nc3ccc(S(N)(=O)=O)cc3)n2C2CCCCC2)n1,104%
7,COc1cc(OC)cc(C(=O)Nc2sc3c(c2C(N)=O)CCC(=O)C3)c1,48.8%
8,COc1cccc2cc(-c3cc4ccccc4[nH]3)/c(=N\NC(=O)c3ccc(Cl)cc3)oc12,26.3%
9,CC(C)(C)c1ccc(CC(=O)Nc2sc3c(c2C(N)=O)CCC(=O)C3)cc1,8.85% (active)
10,c1cn2c(ccc3nc(-c4cn[nH]c4)c4c(c32)CCCC4)n1,45.3%
11,COc1cc(-c2nn(C(C)(C)C)cc2-c2ccnc(NCCCNS(=O)(=O)c3ccc(F)cc3)n2)ccc1Cl,61.6%
12,Clc1nc2ccccc2nc1-c1nnc(C2CCCCC2)o1,101%
13,CCCn1cnc2c(c1=N)C(c1ccc(F)cc1)c1sc3c(CC)cccc3c1O2 (stereo not given),10.2%
14,COc1ccc(-n2c(/C=C3\C(=O)Nc4ccccc43)ccc2CO)cc1,98.5%
15,N#Cc1ccccc1Cn1c2nc(=N)c3ccccc3c-2nc2ccccc21,49.6%
16,COc1cc2nc(Cl)nc(Nc3cccc(C4=Nc5c(N)nc(N)nc5NC(c5ccc(F)cc5)C4)c3)c2cc1OC (stereo not given),80.8%
17,CCn1c2ccccc2c2cc(-n3nncc3-c3ccccc3)ccc21,16.2%
